Results filed as inconclusive are left out. Values without a mark were called inactive. The call rests on the fitted dose curve; in most records, active means well fitted inhibition curve with a large enough effect; inconclusive means small, poorly fitted or top-dose-only effect; inactive means flat fitted curve, though single readings scatter.
tested on: MCC-26; assay: qHTS assay to identify novel small-molecules to repurpose for Merkel cell carcinoma treatment (AID 1296009); conditions: MCC and control cell lines, CellTiter-Glo viability, 72 h; series mostly up to 46 µM; activity change, negative = cytotoxicity: at the top concentration; further: nearly all actives have a fitted effect of over 60% in size
How it was run: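 CellTiter-Glo luminescence after 72 hr compound exposure at 37 degree celsius gave cell viability. Libraries NPC and MIPE were run as 8- and 11-point dose responses; RLUs normalized to DMSO (negative) and no-cell (cytotoxicity) controls.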
On the % scale 0 is the no-effect control and ±100 the full control effect.

Row | SMILES | activity change, negative = cytotoxicity
1 | C[C@@H](C1=C(CCN(C)C)Cc2ccccc21)c1ccccn1 | -1.42%
2 | O=C1OC2(c3ccccc31)c1cc(I)c(O)c(I)c1Oc1c2cc(I)c(O)c1I | -4.46%
3 | CCOCCn1c(C2CCN(CCc3ccc(C(C)(C)C(=O)O)cc3)CC2)nc2ccccc21 | -1.64%
4 | O=C(Oc1ccccc1)c1cccc(C(=O)Oc2ccccc2)c1 | 10.1% [at 92.7 µM]
5 | CCc1cc2cc(OC)c(OC)cc2c(Cc2ccccc2)n1 | 3.44%
6 | CCOc1ncc(F)c(=O)[nH]1 | 7.29%
7 | COCCOCC(OC)OC | 10.2%
8 | O=C(O)c1ccc(OCCN2CCCCC2)cc1 | 9.46%
9 | Oc1ccccc1 | 10.9%
10 | O=C(OCCN1CCOCC1)c1cccnc1Nc1cccc(C(F)(F)F)c1 | -3.65%
11 | O=C(O)c1ccccc1Nc1cc(Cl)ccc1C(=O)O | -14.9% [at 16.1 µM]
12 | COc1ccc2cc(C=O)ccc2c1 | 0.208%
13 | COc1ccc2c(c1)c(CC(=O)OC/C=C(\C)CC/C=C(\C)CCC=C(C)C)c(C)n2C(=O)c1ccc(Cl)cc1 | -3.15%
14 | O=C(O)[C@@H](O)[C@H](O)[C@H](O)[C@@H](O)C(=O)O | 5.32%
15 | CNC(=O)c1c(I)c(NC(C)=O)c(I)c(C(=O)O)c1I | 7.5%
16 | NCC[C@H](O)C(=O)N[C@@H]1C[C@H](N)[C@@H](O[C@H]2O[C@H](CN)[C@@H](O)[C@H](O)[C@@H]2O)[C@H](O)[C@@H]1O[C@H]1O[C@H](CO)[C@@H](O)[C@H](N)[C@@H]1O | 13.8% [at 0.597 µM]
17 | O=C1Cc2cc(Cl)ccc2N1 | 3.98%
18 | CN(C)CCOC1=Cc2ccccc2Sc2ccc(Cl)cc21 | -13.3%
19 | CCCCC(CC)CNC(=O)CC(C)OC(=O)CCC(=O)O (stereo not given) | -2.99%
20 | C[C@@H]1CCC[C@H](C)N1CCCC(O)(c1ccccc1)c1ccccn1 (stereo not given in full) | 2.42%

Row | SMILES | activity change, negative = cytotoxicity
21 | O=C1CCCc2c(O)cccc21 | -5.83%
22 | C=CCOc1cc(Cl)ccc1C(=O)NCCN(CC)CC | 10%
23 | Cc1onc(-c2ccccc2)c1C(=O)Cl | 4.49%
24 | CCCCCCOC(=O)NC(=N)c1ccc(NCc2nc3cc(C(=O)N(CCC(=O)OCC)c4ccccn4)ccc3n2C)cc1 | 8.09%
25 | CCN1CCN(C(=O)N[C@@H](C(=O)N[C@@H]2C(=O)N3[C@@H]2SC(C)(C)[C@H]3C(=O)O)c2ccccc2)C(=O)C1=O | 8.98%
26 | Nc1nc2ccccc2n1Cc1ccc(F)cc1 | -11%
27 | Oc1ccc(CCNCCCCCCNCCc2ccccc2)cc1O | -12.4%
28 | CCOC(=O)c1cc(=O)c2c(OCC(COc3cccc4oc(C(=O)OCC)cc(=O)c34)OC(=O)[C@@H](N)CCCCN)cccc2o1 | 5.64%
29 | CC(C)C(=O)Nc1cccc(C(F)(F)F)c1 | 15%
30 | C=C(C)C(=O)OCC(O)CO (stereo not given) | -7.03%
31 | CCCCN(CCN(CCCC)C(=O)N1CCOCC1)C(=O)N1CCOCC1 | -5.73%
32 | CC(Oc1c(Cl)cccc1Cl)C1=NCCN1 (stereo not given) | 2.72%
33 | CC(=O)OC/C=C(C)/C=C/C=C(C)/C=C/C1=C(C)CCCC1(C)C | 14.7%
34 | CC(C)(C)CC(=O)OCC(=O)[C@@]1(O)CC[C@H]2[C@@H]3CCC4=CC(=O)C=C[C@]4(C)[C@H]3[C@@H](O)C[C@@]21C | -17.7%
35 | Cc1ccc(/C=N/n2c(-c3ccccc3)csc2=S)cc1 | 3.58%
36 | CO[C@@H]1[C@@H](O[C@@H]2O[C@H](C)[C@@H](O[C@H]3C[C@@](C)(O)[C@@H](O)[C@H](C)O3)[C@H](N(C)C)[C@H]2O)[C@@H](CC=O)C[C@@H](C)[C@@H](O[C@@H]2CC[C@H](N(C)C)[C@@H](C)O2)/C=C/C=C/C[C@@H](C)OC(=O)C[C@H]1OC(C)=O | -4.19%
37 | N#CSCC(=O)O | 2.74%
38 | Cc1ccc(CCn2c3c(c4cc(Cl)ccc42)CN(C)CC3)cn1 | -1.6%
39 | CO/N=C(/C(=O)N[C@@H]1C(=O)N2C(C(=O)OCOC(=O)C(C)(C)C)=C(C)CS[C@H]12)c1csc(N)n1 | 3.25%
40 | CC(C)Cc1ccc(C(C)C(=O)OCc2ccccn2)cc1 (stereo not given) | -1.82%

Reference: PubChem BioAssay (NCATS)
